# In PubChem BioAssay (EPA / NIEHS):
# “And” between values parts separate entries of the source, which are not always exact repeats. Identical values can stand only once. Inconclusive results are not listed. The source made the active and inactive calls. Rule for the calls, unless noted: active = hit-call score of the fitted dose curve at least 0.9, where 1 is the maximum; inconclusive = response in the unintended direction; inactive = score below 0.9.
# Tests used:
# [1] = Tanguay_ZF_120hpf_TRUN_legacy: (Legacy) Oregon State University Tanguay Lab 120 Hour Post-fertilization zebrafish Assay for Truncated Body (AID 2283655)
# How it was run: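 Single dechorionated zebrafish embryos received test chemical from 6 hpf in 0.64% DMSO, kept at 28C. At 120 hpf, brightfield inspection noted any truncated body.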
# [2] = Tanguay_ZF_120hpf_NC_legacy: (Legacy) Oregon State University Tanguay Lab 120 Hour Post-fertilization zebrafish Assay for Notochord and Tail Malformation (AID 2283656)
# How it was run: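 Binary notochord-distortion calls, made by brightfield inspection, form the read-out; activity is fitted in the positive direction against DMSO. Exposure ran statically from 6 to 120 hpf at 28C with 0.64% DMSO.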
# [3] = read-out: matrix metalloproteinase-1 (MMP1), MMP1 (gene 4312); assay: LTEA_HepaRG_MMP1: Life Technologies and Expression Analysis (LTEA) Assay for matrix metalloproteinase-1 (MMP1) using HepaRG (AID 2283658; active = hit-call score of the fitted dose curve at least 0.9, where 1 is the maximum; inactive = score below 0.9); conditions: mRNA level, 48 h; actives raise or lower the signal
# How it was run: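 In this screen, human liver HepaRG cultures receive each chemical in duplicate for 48 h (top 100 uM, 0.5% DMSO). MMP1 expression is then quantified by TaqMan qRT-PCR with ACTB/GAPDH/POLR2A normalization.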
# [4] = read-out: Broad substrate specificity ATP-binding cassette transporter ABCG2 (Homo sapiens) (UniProt Q9UNQ0); assay: CLD_ABCG2_6hr: CellzDirect (CLD) Gene Expression Assay for ABC Transporter (ABCG2) at 6 hours (AID 2283660)
# How it was run: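 ABCG2 mRNA induction measured by qNPA chemiluminescence in human primary hepatocyte cultures, 6 h post-dose. Chemicals tested at several concentrations against a 0.2% DMSO vehicle; positive-direction fit relative to DMSO.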
# [5] = read-out: xenobiotic metabolism (CYP1A2), CYP1A2 (gene 1544); assay: CLD_CYP1A2_6hr: CellzDirect (CLD) Gene Expression Assay for xenobiotic metabolism (CYP1A2) at 6 hours (AID 2283663);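 for AC50: potency is for induction meaning a rise in mRNA above DMSO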
# How it was run: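 mRNA levels quantified by quantitative nuclease protection assay with chemiluminescence, 6 h after dosing human primary hepatocyte cultures (two donors) across several concentrations, vehicle 0.2% DMSO. Induction fitted upward versus DMSO; phase-contrast cytotoxicity annotated.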
# [6] = read-out: alkyl and aryl transferase (GSTA2), GSTA2 (gene 2939); assay: CLD_GSTA2_6hr: CellzDirect (CLD) Gene Expression Assay for alkyl and aryl transferase (GSTA2) at 6 hours (AID 2283666)
# How it was run: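 GSTA2 transcript induction at 6 h, quantified by nuclease protection (qNPA) with chemiluminescent detection, in human liver primary hepatocytes exposed to several compound concentrations with 0.2% DMSO as baseline; phase-contrast morphology annotated apparent cytotoxicity.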
# [7] = Tanguay_ZF_120hpf_TR_legacy: (Legacy) Oregon State University Tanguay Lab 120 Hour Post-fertilization zebrafish Assay for Touch Response (AID 2283667)
# How it was run: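 Readout is presence or absence of touch response in 120 hpf zebrafish larvae, assessed by brightfield observation after continuous static exposure at 28C. Final vehicle was 0.64% (vol/vol) DMSO.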
# [8] = read-out: glucuronosyltransferase (UGT1A1), UGT1A1 (gene 54658); assay: CLD_UGT1A1_6hr: CellzDirect (CLD) Gene Expression Assay for glucuronosyltransferase (UGT1A1) at 6 hours (AID 2283672)
# How it was run: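 UGT1A1 mRNA induction, read by quantitative nuclease protection assay, 6 h after dosing primary human hepatocytes (two donors, 0.2% DMSO vehicle). Gain of signal fitted relative to vehicle.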
# [9] = read-out: Cytochrome P450 2B6 (Homo sapiens) (UniProt P20813); assay: CLD_CYP2B6_6hr: CellzDirect (CLD) Gene Expression Assay for xenobiotic metabolism (CYP2B6) at 6 hours (AID 2283677);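 note: actives raise CYP2B6 transcript above DMSO baseline so AC50 marks an inducer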
# How it was run: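 CYP2B6 transcript levels, read by chemiluminescent qNPA, were fitted for increase versus DMSO baseline; cultured human liver hepatocytes from two donor preparations were harvested 6 h after exposure to test chemicals at multiple concentrations.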
# [10] = read-out: ABC Transporter (ABCB1), ABCB1 (gene 5243); assay: CLD_ABCB1_6hr: CellzDirect (CLD) Gene Expression Assay for ABC Transporter (ABCB1) at 6 hours (AID 2283659);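 note: hits raise ABCB1 transcript above the DMSO vehicle baseline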
# How it was run: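 ABCB1 transcript measured by quantitative nuclease protection assay, chemiluminescent read-out, 6 h after dosing human hepatocyte cultures (0.2% DMSO vehicle, daily redosing). Activity fitted as increase over DMSO baseline; cytotoxicity flagged by phase-contrast morphology.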
# [11] = read-out: xenobiotic metabolism (CYP1A1), CYP1A1 (gene 1543); assay: CLD_CYP1A1_6hr: CellzDirect (CLD) Gene Expression Assay for xenobiotic metabolism (CYP1A1) at 6 hours (AID 2283661)
# How it was run: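 Read-out 6 h post-dose: qNPA chemiluminescent quantitation of transcript induction against 0.2% DMSO. Cells were cultured primary human hepatocytes from two separate donor preparations; phase-contrast morphology annotated apparent cytotoxicity.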
# [12] = read-out: xenobiotic metabolism (CYP2C9), CYP2C9 (gene 1559); assay: CLD_CYP2C9_6hr: CellzDirect (CLD) Gene Expression Assay for xenobiotic metabolism (CYP2C9) at 6 hours (AID 2283664)
# How it was run: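 Readout is qNPA chemiluminescence of CYP2C9 mRNA, taken 6 h after dosing of cultured human liver primary cells at several concentrations. Activity is the increase over 0.2% DMSO baseline. Morphology-based cytotoxicity flagged yes/no.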
# [13] = CLD_ACTIN_24hr: CellzDirect (CLD) Gene Expression Assay for Baseline Control (Actin) at 24 hours (AID 2283670)
# How it was run: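 This 24 h qNPA (S1 nuclease protection, chemiluminescence) actin transcript readout in cultured human liver primary cells serves as baseline control. Signal is fitted upward relative to 0.2% DMSO; chemicals tested at multiple concentrations across two donor preparations.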
# [14] = read-out: xenobiotic metabolism (CYP1A1), CYP1A1 (gene 1543); assay: CLD_CYP1A1_24hr: CellzDirect (CLD) Gene Expression Assay for xenobiotic metabolism (CYP1A1) at 24 hours (AID 2283673);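 note: CYP1A1 mRNA level by quantitative nuclease protection with chemiluminescence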
# How it was run: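 Transcript levels were read at 24 h by qNPA chemiluminescence in human liver primary cells. Cells got daily fresh dosing at multiple concentrations (vehicle 0.2% DMSO). Induction fitted upward against DMSO; phase-contrast cytotoxicity annotated.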
# [15] = read-out: ABC Transporter (ABCB11), ABCB11 (gene 8647); assay: CLD_ABCB11_24hr: CellzDirect (CLD) Gene Expression Assay for ABC Transporter (ABCB11) at 24 hours (AID 2283674; active = hit-call score of the fitted dose curve at least 0.9, where 1 is the maximum; inactive = score below 0.9)
# How it was run: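 ABCB11 transcript was quantified by qNPA chemiluminescence in cultured human liver hepatocytes 24 hours after dosing. Fresh dosing solutions were applied on consecutive days, against a 0.2% DMSO vehicle. Cytotoxicity was noted by phase-contrast morphology.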
# [16] = read-out: Cytochrome P450 2C19 (Homo sapiens) (UniProt P33261); assay: CLD_CYP2C19_6hr: CellzDirect (CLD) Gene Expression Assay for xenobiotic metabolism (CYP2C19) at 6 hours (AID 2283678)
# How it was run: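 CYP2C19 transcript induction was quantified by quantitative nuclease protection assay with chemiluminescent read-out, 6 h after dosing. Cells were primary human hepatocytes from two donor preparations, given fresh dosing solutions daily in 0.2% DMSO vehicle. Activity was relative to DMSO.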
# [17] = test system: Thyroperoxidase (TPO), gene 54314; assay: CCTE_Simmons_AUR_rTPO: CCTE's Amplex UltraRed Assay for Thyroperoxidase (TPO) Inhibition, Simmons Lab (AID 2283662);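 for AC50: potency for loss of signal meaning inhibition of peroxidase activity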
# How it was run: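 Cell-free peroxidase activity assay using rat thyroid gland microsomes with excess H2O2 (300 uM) and 25 uM Amplex UltraRed. Compounds tested from 5 nM to 87.5 uM; fluorescence measured after 30 min at 37C, analysed relative to DMSO baseline.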
# [18] = read-out: ABC Transporter (ABCB11), ABCB11 (gene 8647); assay: CLD_ABCB11_6hr: CellzDirect (CLD) Gene Expression Assay for ABC Transporter (ABCB11) at 6 hours (AID 2283675);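 note: hits raise ABCB11 mRNA level so AC50 marks induction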
# How it was run: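 Read-out was ABCB11 mRNA gain of signal by quantitative nuclease protection assay, relative to 0.2% DMSO vehicle, 6 h post-dose. Cells were primary human hepatocytes from two donors, treated across multiple concentrations; phase-contrast cytotoxicity noted yes/no.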
# [19] = read-out: sulfotransferase (SULT2A), SULT2A1 (gene 6822); assay: CLD_SULT2A_6hr: CellzDirect (CLD) Gene Expression Assay for sulfotransferase (SULT2A) at 6 hours (AID 2283669);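 note: hits raise transcript level above the DMSO vehicle baseline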
# How it was run: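 Measured 6 h after dosing, SULT2A1 mRNA in human hepatocyte lysates was quantified by S1 nuclease protection with chemiluminescent detection. Increases fitted against 0.2% DMSO vehicle baseline; phase-contrast cytotoxicity recorded yes/no.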
# [20] = CLD_ACTIN_6hr: CellzDirect (CLD) Gene Expression Assay for Baseline Control (Actin) at 6 hours (AID 2283676);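 note: active means increased actin mRNA relative to DMSO vehicle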
# How it was run: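 Baseline actin transcript level measured by qNPA (S1 nuclease protection, chemiluminescence) in human hepatocyte cultures 6 h after chemical exposure; 0.2% DMSO vehicle as reference, cytotoxicity noted from morphology.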
# Chain of Broad substrate specificity ATP-binding cassette transporter ABCG2 (Homo sapiens) (Q9UNQ0 whole entry, looked up): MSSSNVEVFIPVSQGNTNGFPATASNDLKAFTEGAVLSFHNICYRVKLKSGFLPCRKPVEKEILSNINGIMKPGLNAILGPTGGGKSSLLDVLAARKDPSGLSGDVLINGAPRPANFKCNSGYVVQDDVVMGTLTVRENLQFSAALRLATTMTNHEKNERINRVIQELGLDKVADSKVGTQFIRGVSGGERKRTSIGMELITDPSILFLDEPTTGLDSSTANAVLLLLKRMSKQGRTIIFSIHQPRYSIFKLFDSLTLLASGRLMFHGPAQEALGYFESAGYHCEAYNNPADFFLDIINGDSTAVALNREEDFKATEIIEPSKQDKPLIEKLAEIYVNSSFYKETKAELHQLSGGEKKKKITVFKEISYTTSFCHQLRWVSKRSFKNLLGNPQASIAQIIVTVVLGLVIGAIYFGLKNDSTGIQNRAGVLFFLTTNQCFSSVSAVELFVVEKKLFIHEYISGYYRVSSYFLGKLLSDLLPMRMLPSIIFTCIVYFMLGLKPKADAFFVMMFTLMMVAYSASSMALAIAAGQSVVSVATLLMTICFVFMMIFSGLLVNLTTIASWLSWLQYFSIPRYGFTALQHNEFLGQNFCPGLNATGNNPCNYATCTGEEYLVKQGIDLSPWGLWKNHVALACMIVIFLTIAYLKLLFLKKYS
# Chain of Cytochrome P450 2C19 (Homo sapiens) (P33261 whole entry, looked up): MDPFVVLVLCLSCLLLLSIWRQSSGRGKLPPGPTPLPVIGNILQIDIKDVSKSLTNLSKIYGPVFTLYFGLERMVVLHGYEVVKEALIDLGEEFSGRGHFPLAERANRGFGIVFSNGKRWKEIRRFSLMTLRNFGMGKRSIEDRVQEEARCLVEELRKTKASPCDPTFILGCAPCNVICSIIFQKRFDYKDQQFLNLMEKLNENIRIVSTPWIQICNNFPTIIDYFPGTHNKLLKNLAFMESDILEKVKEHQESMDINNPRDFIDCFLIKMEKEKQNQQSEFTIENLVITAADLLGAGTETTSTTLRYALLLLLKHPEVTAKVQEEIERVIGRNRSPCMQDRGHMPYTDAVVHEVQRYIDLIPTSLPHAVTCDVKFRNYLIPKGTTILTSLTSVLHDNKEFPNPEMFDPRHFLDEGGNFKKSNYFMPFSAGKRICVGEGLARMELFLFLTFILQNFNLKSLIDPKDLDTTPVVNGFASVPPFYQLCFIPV
smiles,measurement,setting,value
CC(COc1ccc(Oc2ccccc2)cc1)Oc1ccccn1 (stereo unspecified),outcome,[1],inactive
same,outcome,[2],inactive
same,outcome,[3],inactive
same,outcome,[4],inactive
same,outcome,[5],inactive
same,outcome,[6],inactive
same,outcome,[7],inactive
same,outcome,[8],inactive
same,AC50,[9],3.97 µM (active)
CSc1nnc(C(C)(C)C)c(=O)n1N,outcome,[1],inactive
same,outcome,[2],inactive
same,outcome,[10],inactive
same,outcome,[4],inactive
same,outcome,[11],inactive
same,outcome,[5],inactive
same,outcome,[12],inactive
same,outcome,[13],inactive
same,outcome,[8],inactive
same,outcome,[14],inactive
same,outcome,[15],inactive
same,AC50,[9],10.9 µM (active)
C[N+]1(C)CCCCC1,outcome,[1],inactive
same,outcome,[2],inactive
same,outcome,[10],inactive
same,outcome,[4],inactive
same,outcome,[11],inactive
same,outcome,[5],inactive
same,outcome,[6],inactive
same,outcome,[7],inactive
same,outcome,[13],inactive
same,outcome,[8],inactive
same,outcome,[9],inactive
same,outcome,[16],inactive
CCCOCC(=Nc1ccc(Cl)cc1C(F)(F)F)n1ccnc1,outcome,[1],inactive
same,outcome,[2],inactive
same,outcome,[10],inactive
same,outcome,[4],inactive
same,outcome,[17],inactive
same,AC50,[5],1.89 µM (active)
same,outcome,[6],inactive
same,outcome,[7],inactive
same,outcome,[8],inactive
same,AC50,[9],1.15 µM (active)
CCOP(=O)(SC(C)CC)N1CCSC1=O (stereo unspecified),outcome,[1],inactive
same,outcome,[2],inactive
same,outcome,[10],inactive
same,outcome,[4],inactive
same,outcome,[11],inactive
same,AC50,[17],43.8 µM (active)
same,outcome,[7],inactive
same,outcome,[8],inactive
same,outcome,[15],inactive
same,AC50,[9],3.89 µM (active)
same,outcome,[16],inactive
CN(C)[C@@H]1C(=O)C(C(N)=O)=C(O)[C@@]2(O)C(=O)C3=C(O)c4c(O)cccc4[C@@](C)(O)[C@H]3[C@H](O)[C@@H]12,outcome,[1],inactive
same,outcome,[2],inactive
same,outcome,[10],inactive
same,outcome,[4],inactive
same,AC50,[17],17.5 µM (active) and 10.5 µM (active) and 15.5 µM (active)
same,outcome,[5],inactive
same,outcome,[6],inactive
same,outcome,[7],inactive
same,outcome,[13],inactive
same,outcome,[8],inactive
same,outcome,[15],inactive
same,outcome,[9],inactive
same,outcome,[16],inactive
CC1=NNC(=O)N(/N=C/c2cccnc2)C1,outcome,[1],inactive
same,outcome,[2],inactive
same,outcome,[10],inactive
same,outcome,[4],inactive
same,outcome,[5],inactive
same,outcome,[6],inactive
same,outcome,[7],inactive
same,outcome,[8],inactive
same,outcome,[15],inactive
same,outcome,[18],inactive
same,outcome,[9],inactive
same,outcome,[16],inactive
CN1COCN(Cc2cnc(Cl)s2)C1=N[N+](=O)[O-],outcome,[1],inactive
same,outcome,[2],inactive
same,outcome,[10],inactive
same,outcome,[4],inactive
same,outcome,[5],inactive
same,outcome,[12],inactive
same,outcome,[6],inactive
same,outcome,[19],inactive
same,outcome,[13],inactive
same,outcome,[8],inactive
same,outcome,[20],inactive
same,outcome,[16],inactive
